High-throughput results deposited in PubChem BioAssay by The Scripps Research Institute Molecular Screening Center.
MITF primary: human MITF inhibition, primary screen; 0.91% of 650,000 active; inhibition, % at 2.6 µM; AlphaScreen MITF homodimerization, bead proximity signal; AID 1259374; in the data active = inhibition above about 50%
TEAD-YAP block: TEAD-YAP interaction inhibition. HEK-TIYL cells, TEAD-Gal4/YAP UAS-luciferase luminescence. inhibition, % at 9.12 µM. 1.4% of 640,000 active. AID 1259422; in the data active = inhibition above about 32%
GPR151 activ: activates the human receptor GPR151. activation, % at 11.2 µM. PathHunter beta-arrestin GPR151 cells, luminescence. Q8TDV0. AID 1508602. 1% of 650,000 active; in the data active = activation above about 4.9%
FBW7 activator: human FBW7 E3 ligase activation, primary screen. AlphaScreen FBW7–phospho-cyclin E peptide binding, activator screen. normalized activity (activation), % at 26.1 µM. 0.13% of 650,000 active. AID 1259310; in the data active = normalized activity above about 1.9%;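 note: purified mutant Fbw7 with reduced substrate affinity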
Target sequence (Q969H0 whole entry, looked up): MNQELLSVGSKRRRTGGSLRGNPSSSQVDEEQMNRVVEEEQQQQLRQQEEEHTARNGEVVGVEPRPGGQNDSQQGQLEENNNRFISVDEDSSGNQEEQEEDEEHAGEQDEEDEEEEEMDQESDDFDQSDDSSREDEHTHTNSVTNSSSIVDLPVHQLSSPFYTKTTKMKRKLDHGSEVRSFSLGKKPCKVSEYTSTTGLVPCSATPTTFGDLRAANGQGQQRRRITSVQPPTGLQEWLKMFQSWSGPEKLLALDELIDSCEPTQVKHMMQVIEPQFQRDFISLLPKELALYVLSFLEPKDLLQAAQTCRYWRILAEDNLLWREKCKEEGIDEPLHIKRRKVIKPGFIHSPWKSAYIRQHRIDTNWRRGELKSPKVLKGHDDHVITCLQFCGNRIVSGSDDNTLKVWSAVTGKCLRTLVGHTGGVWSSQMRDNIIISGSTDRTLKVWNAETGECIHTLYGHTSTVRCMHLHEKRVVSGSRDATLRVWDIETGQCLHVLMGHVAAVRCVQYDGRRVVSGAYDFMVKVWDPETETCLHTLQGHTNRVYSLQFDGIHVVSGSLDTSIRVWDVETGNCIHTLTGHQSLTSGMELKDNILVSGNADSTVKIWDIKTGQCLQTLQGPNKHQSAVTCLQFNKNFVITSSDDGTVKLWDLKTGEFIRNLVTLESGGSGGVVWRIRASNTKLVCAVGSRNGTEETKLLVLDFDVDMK
MITF inh conf: human MITF inhibition, confirmation | shares compounds with MITF primary | AlphaScreen MITF homodimerization, biotin/His-MITF beads | inhibition, % at 2.6 µM | 16% of 4,700 active;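 active = inhibition above a cutoff derived from the DMSO control wells, cut at about 28% in these data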;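 note: inhibitors lower the bead chemiluminescence by keeping MITF from dimerizing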
AlphaScreen intf2: optically interferes with AlphaScreen signal; shares compounds with MITF primary; LysRS AlphaScreen counterscreen, signal interference, triplicate; inhibition, % at 2.6 µM; 7.6% of 4,700 active; AID 1259376;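 active = inhibition above a cutoff derived from the DMSO control wells, cut at about 30% in these data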
A number is an active result; - = inactive; . = no result shown; ! = not active in a repeat. Rows were chosen to be rich in hits. Some 3.5% of all compounds tested hit in one or more screens of this group.

SMILES	MITF primary	TEAD-YAP block	GPR151 activ	FBW7 activator	MITF inh conf	AlphaScreen intf2
O=C(CN1CCN(Cc2nc3ccccc3[nH]2)CC1)N1CCCc2ccccc21	91	-	-	-	-	-
Cc1onc(-c2ccccc2Cl)c1C(=O)NCCCOC(C)C	-	-	-	-	.	.
CS(=O)(=O)c1ccc2nc(NC(=O)/C=C/c3cccc([N+](=O)[O-])c3)sc2c1	80	-	-	-	-	-
CN(CCc1ccccn1)C(=O)c1cccc(F)c1	105	-	-	-	-	-
CC(C)(C)c1csc(CN2CCN(CC(=O)N3CCOCC3)CC2)n1	54	-	-	-	-	-
FC(F)(F)c1ccccc1CN1CCN(Cc2ccccc2Br)CC1	62	-	-	-	-	-
O=[N+]([O-])c1cc(CN2CCOCC2)c2cccnc2c1O	106	-	-	-	107	99
O=C(NCc1ccco1)C1CCN(Cc2cccc(Cl)c2Cl)CC1	51	-	-	-	-	-
CC(=O)N1CCN(C(=O)COc2ccc(Br)cc2)CC1	53	-	-	-	-	-
COc1ccc(/C=c2/sc3nc(-c4ccccc4OC(C)=O)nn3c2=O)cc1OC	-	-	-	-	.	.
O=C(CN1CCN(Cc2ccccc2)CC1)Nc1c2c(nc3c1CCC3)CCCC2	67	-	-	-	-	-
CCC(NC(=O)OCc1ccccc1[N+](=O)[O-])(C(F)(F)F)C(F)(F)F	-	-	-	-	.	.
CC(C)OC(=O)CCC(=O)n1nnc2ccccc21	-	-	-	-	.	.
CCOC(=O)COc1ccc(C=O)cc1OCC	76	-	-	-	-	-
N#CCCNc1cc(-c2cccc(C(F)(F)F)c2)nc(-c2cccnc2)n1	104	-	-	-	-	-
Cc1ccc(C2=NN(C(=O)c3ccco3)C(O)(C(F)(F)F)C2)cc1 (stereo not drawn)	-	-	-	-	.	.
COc1cc(CN2CCN(Cc3ccccc3C)CC2)cc(OC)c1O	59	-	-	-	-	-
CSc1ccc(CC(=O)NCC2CCC3(CCN(Cc4ccccn4)CC3)O2)cc1 (stereo not drawn)	69	-	-	-	-	-
C/C=C/c1ccc(OCCCCNCCN2CCOCC2)c(OC)c1	61	-	-	-	-	-
COc1ccc(/C=C/C(=O)OCC(=O)C(C)(C)C)c(OC)c1	-	-	-	-	.	.
Fc1ccccc1C1C2=C(Nc3nnnn31)c1cc(Cl)ccc1OC2c1ccncc1 (stereo not drawn)	-	-	-	-	.	.
Fc1ccc(CN2CCN(Cc3ccccn3)CC2)cc1	70	-	-	-	-	-
Clc1cccc(Cl)c1OCCCn1ccnc1	51.7	-	-	-	-	-
COc1ccc(CN2CCN(Cc3ccc(OC)c(OC)c3)CC2)c(OC)c1	66.3	-	-	-	-	-
C=CCNC(=O)C(C)N(c1ccc(C)cc1)S(C)(=O)=O (stereo not drawn)	-	-	-	-	.	.
SMILES	MITF primary	TEAD-YAP block	GPR151 activ	FBW7 activator	MITF inh conf	AlphaScreen intf2
O=C(C[n+]1cccc2ccccc21)c1ccccc1	-	-	-	-	.	.
CCC(C)c1ccccc1OCCNCCCOC (stereo not drawn)	58	-	-	-	-	-
COc1ccc(C2Nc3ccccc3NC3=C2C(=O)CC(c2ccc(Cl)cc2)C3)cc1OC (stereo not drawn)	-	-	-	-	.	.
CN1CCN(CCOc2ccc(C=O)cc2)CC1	74.2	-	-	-	-	-
CC(C)COC(=O)c1ccc2c(c1)C1C=CCC1C(C(=O)O)N2 (stereo not drawn)	-	-	-	-	.	.
O=C(Cc1cn2ccsc2n1)N/N=C/c1ccc([N+](=O)[O-])o1	70	-	-	-	92	40
O=C1C(=O)N(CCN2CCOCC2)C(c2ccc(F)cc2)/C1=C(\O)c1ccc(F)cc1 (stereo not drawn)	-	-	-	-	.	.
COc1cccc(NC(=O)c2c(O)c3cc(OC)c(OC)cc3[nH]c2=O)c1	-	-	-	-	.	.
Nc1cccc(-c2cnn3c(NCC4CC4)ccnc23)c1	-	-	-	-	.	.
CCOc1ccccc1CN(CCc1ccc2c(c1)OCO2)Cc1ccccn1	84	-	-	-	-	-
CCOC(=O)CNC(=O)OCc1ccccc1	-	-	-	-	.	.
Cn1nnnc1SCC1=C(C(=O)O)N2C(=O)C(N)C2SC1 (stereo not drawn)	-	-	-	-	.	.
COCCCNCCOCCOc1c(C)cc(Cl)cc1C	71.5	-	-	-	-	-
Clc1ccccc1-c1ncc2ccccn12	63.2	-	-	-	-	36.3
COc1ccc(S(=O)(=O)N2CCN(Cc3ccc([N+](=O)[O-])cc3)CC2)cc1	-	-	-	-	.	.
COCCCn1c(=O)[nH]c2ncc(-c3cccc(F)c3)nc21	-	-	-	-	.	.
C/C=C/c1ccc(OCCCN2CCN(CC)CC2)c(OC)c1	63	-	-	-	-	-
c1ccc(N2CCN(c3ncnc4sccc34)CC2)cc1	-	-	-	-	.	.
